Binding signal data for 1 sequence are collected here from PMC7862700, “An all-to-all approach to the identification of sequence-specific readers for epigenetic DNA modifications on cytosine”.

Common to all, as to assay: DAPPL (digital affinity profiling via proximity ligation, sequencing); 10 mM Tris-HCl pH 7.5, 50 mM NaCl, 1 mM DTT, 4% glycerol, room temperature, 30 min; GST-TFs on glutathione beads, 16-mer random dsDNA library, 0.1% formaldehyde crosslink after washing; high values mean tight binding
In assay [1] the target is T1, FLI1 (Homo sapiens, UniProt Q01543 1-452).
T1 sequence: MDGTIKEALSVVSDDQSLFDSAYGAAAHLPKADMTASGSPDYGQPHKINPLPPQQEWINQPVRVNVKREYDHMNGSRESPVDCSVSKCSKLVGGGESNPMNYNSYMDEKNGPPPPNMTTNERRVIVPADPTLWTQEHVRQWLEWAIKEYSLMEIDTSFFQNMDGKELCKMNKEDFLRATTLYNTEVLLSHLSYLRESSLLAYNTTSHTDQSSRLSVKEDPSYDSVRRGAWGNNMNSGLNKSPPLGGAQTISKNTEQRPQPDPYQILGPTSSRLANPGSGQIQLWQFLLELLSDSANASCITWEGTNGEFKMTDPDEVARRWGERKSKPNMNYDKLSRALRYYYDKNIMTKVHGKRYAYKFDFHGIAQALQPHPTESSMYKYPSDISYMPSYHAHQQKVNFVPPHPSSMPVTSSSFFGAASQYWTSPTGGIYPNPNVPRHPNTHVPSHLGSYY
The conditions noted are these: protein: recombinant; tags: N-terminal GST; dsDNA, one strand shown. The method, boiled down:
(§1)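 In yeast, human transcription factors were expressed with a GST fusion, then pulled down on glutathione beads and given DNA barcodes. Pooled with a tag-only sample, they were exposed to 200 nmole of a 16-mer random double-stranded DNA library (Tris/NaCl/DTT/glycerol buffer, room temperature, 30 min), washed, crosslinked with 0.1% formaldehyde, proximity-ligated using BsaI/T4 ligase for 1 h at 37 °C, PCR-amplified and read on an Illumina NextSeq500. Each hexamer's frequency of reads for a factor, divided by the matching frequency for the tag-only sample, gives the binding signal.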

Assay [2] addresses T2, ELK1 (Homo sapiens, UniProt P19419 1-428).
T2 sequence: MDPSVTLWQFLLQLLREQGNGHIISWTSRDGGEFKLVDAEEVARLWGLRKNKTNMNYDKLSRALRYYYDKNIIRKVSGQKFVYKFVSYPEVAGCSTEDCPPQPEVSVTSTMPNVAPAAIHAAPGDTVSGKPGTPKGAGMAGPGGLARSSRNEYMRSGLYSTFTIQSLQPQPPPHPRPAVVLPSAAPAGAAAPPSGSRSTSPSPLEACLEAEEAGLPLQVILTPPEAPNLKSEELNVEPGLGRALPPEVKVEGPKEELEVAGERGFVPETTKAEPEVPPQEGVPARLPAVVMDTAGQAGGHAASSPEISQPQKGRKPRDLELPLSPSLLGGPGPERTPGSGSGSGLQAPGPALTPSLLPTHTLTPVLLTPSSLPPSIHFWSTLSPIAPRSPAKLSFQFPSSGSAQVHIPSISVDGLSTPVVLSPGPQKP
The conditions noted are these: protein: recombinant; tags: N-terminal GST; dsDNA, one strand shown. In a few lines: as §1

Assay [3] has as its target T3, GABPA (Homo sapiens, UniProt Q06546 1-454).
T3 sequence: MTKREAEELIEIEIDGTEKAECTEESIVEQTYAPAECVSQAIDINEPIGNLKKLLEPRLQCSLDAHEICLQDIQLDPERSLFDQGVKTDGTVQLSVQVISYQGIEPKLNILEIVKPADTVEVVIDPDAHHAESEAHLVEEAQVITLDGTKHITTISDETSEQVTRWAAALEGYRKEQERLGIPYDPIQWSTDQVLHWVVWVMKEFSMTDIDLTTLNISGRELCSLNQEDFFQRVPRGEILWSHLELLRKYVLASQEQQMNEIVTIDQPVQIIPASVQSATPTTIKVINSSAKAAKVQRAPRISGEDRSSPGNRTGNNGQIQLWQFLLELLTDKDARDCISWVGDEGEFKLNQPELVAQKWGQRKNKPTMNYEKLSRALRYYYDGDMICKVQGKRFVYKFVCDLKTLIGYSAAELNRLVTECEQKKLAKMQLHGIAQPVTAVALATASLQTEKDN
The settings on record: protein: recombinant; tags: N-terminal GST; dsDNA, one strand shown. In a few lines: as §1

Assay [4] addresses T4, ERG (Homo sapiens, UniProt P11308 1-479).
T4 sequence: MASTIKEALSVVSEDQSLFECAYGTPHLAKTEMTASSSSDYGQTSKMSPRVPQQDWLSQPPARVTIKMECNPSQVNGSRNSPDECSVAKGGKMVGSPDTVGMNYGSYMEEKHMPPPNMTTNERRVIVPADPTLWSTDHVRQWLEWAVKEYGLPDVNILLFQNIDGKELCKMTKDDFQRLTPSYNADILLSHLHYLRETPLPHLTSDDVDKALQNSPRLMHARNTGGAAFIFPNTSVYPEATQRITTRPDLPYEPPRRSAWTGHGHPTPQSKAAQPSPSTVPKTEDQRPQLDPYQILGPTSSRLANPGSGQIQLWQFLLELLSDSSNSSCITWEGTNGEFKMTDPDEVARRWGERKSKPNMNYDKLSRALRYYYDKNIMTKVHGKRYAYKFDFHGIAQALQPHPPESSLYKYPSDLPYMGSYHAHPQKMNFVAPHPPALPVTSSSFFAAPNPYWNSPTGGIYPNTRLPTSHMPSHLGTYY
The conditions noted are these: protein: recombinant; tags: N-terminal GST; dsDNA, one strand shown. In a few lines:
as §1

The target in assay [5] is ELF1 (Homo sapiens, UniProt P32519 1-619). The settings on record: protein: recombinant; tags: N-terminal GST; dsDNA, one strand shown. The method, boiled down: as §1
In assay [6] the target is T5, EHF (Homo sapiens, UniProt Q9NZC4 1-300).
T5 sequence: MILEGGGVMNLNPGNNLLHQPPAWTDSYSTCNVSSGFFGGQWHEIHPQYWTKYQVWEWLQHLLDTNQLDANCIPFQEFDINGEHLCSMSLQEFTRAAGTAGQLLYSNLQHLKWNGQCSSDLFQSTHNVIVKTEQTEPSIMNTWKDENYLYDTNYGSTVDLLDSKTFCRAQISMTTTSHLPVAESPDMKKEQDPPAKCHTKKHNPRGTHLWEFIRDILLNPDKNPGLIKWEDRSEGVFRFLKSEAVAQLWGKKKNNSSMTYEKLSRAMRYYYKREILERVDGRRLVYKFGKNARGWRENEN
The settings on record: protein: recombinant; tags: N-terminal GST; dsDNA, one strand shown. In a few lines: as §1

Assay [7] concerns the target SPI1 (Homo sapiens, UniProt P17947 1-270). The settings on record: protein: recombinant; tags: N-terminal GST; dsDNA, one strand shown. The method, boiled down: as §1
Assay [8] addresses SPIB (Homo sapiens, UniProt Q01892 1-262). The settings on record: protein: recombinant; tags: N-terminal GST; dsDNA, one strand shown. The method, boiled down: as §1
Assay [9] deals with T6, FEV (Homo sapiens, UniProt Q99581 1-238).
T6 sequence: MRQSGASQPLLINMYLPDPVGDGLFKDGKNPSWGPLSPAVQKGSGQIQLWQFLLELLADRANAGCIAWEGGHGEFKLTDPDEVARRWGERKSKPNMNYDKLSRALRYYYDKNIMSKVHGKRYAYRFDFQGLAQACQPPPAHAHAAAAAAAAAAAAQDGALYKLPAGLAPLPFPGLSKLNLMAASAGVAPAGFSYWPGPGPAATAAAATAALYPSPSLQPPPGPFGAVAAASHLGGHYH
The settings on record: protein: recombinant; tags: N-terminal GST; dsDNA, one strand shown. The method, boiled down:
as §1

Assay [10] deals with ETV5 (Homo sapiens, UniProt P41161 1-510). The settings on record: protein: recombinant; tags: N-terminal GST; dsDNA, one strand shown. In a few lines: as §1
In assay [11] the target is HSF1 (Homo sapiens, UniProt Q00613 1-529). The settings on record: protein: recombinant; tags: N-terminal GST; chain copies: 3; dsDNA, one strand shown. The method, boiled down: as §1
For assay [12], the target named is T7, SPIC (Homo sapiens, UniProt Q8N5J4 1-248).
T7 sequence: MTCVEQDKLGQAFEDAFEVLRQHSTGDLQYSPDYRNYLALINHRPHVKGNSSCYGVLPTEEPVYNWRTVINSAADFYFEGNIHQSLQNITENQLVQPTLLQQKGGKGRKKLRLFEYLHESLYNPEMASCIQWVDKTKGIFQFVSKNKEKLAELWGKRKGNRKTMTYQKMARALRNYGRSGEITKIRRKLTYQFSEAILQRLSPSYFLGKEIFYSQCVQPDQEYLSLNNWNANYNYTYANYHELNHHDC
The conditions noted are these: protein: recombinant; tags: N-terminal GST; dsDNA, one strand shown. The method, boiled down:
as §1

For assay [13], the target named is ELF4 (Homo sapiens, UniProt Q99607 1-663). The conditions noted are these: protein: recombinant; tags: N-terminal GST; dsDNA, one strand shown. In a few lines:
as §1

For assay [14], the target named is T8, ELK4 (Homo sapiens, UniProt P28324-2 1-405).
T8 sequence: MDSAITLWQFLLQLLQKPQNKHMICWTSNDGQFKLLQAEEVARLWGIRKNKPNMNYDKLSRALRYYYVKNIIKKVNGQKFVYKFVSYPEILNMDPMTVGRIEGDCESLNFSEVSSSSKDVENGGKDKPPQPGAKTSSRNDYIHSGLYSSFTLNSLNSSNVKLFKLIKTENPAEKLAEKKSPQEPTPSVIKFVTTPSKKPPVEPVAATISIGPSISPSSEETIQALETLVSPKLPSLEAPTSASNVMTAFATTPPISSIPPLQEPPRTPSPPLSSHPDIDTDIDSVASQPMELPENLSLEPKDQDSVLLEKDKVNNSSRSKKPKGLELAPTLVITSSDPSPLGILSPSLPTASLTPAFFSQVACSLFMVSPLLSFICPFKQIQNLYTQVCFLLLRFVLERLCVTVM
The conditions noted are these: protein: recombinant; tags: N-terminal GST; dsDNA, one strand shown. In a few lines: as §1

In assay [15] the target is T9, ETV2 (Homo sapiens, UniProt O00321 1-342).
T9 sequence: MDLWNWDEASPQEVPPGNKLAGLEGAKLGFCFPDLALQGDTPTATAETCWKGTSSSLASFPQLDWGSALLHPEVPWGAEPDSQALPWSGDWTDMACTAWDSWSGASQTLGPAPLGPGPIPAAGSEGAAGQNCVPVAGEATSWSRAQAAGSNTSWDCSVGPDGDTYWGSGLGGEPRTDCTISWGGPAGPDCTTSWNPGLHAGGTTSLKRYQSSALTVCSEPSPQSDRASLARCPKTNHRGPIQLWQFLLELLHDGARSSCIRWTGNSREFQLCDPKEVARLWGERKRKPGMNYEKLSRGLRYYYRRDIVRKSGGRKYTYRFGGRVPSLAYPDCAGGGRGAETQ
The conditions noted are these: protein: recombinant; tags: N-terminal GST; dsDNA, one strand shown. The method, boiled down:
as §1

Assay [16] deals with T10, ELF3 (Homo sapiens, UniProt P78545 1-371).
T10 sequence: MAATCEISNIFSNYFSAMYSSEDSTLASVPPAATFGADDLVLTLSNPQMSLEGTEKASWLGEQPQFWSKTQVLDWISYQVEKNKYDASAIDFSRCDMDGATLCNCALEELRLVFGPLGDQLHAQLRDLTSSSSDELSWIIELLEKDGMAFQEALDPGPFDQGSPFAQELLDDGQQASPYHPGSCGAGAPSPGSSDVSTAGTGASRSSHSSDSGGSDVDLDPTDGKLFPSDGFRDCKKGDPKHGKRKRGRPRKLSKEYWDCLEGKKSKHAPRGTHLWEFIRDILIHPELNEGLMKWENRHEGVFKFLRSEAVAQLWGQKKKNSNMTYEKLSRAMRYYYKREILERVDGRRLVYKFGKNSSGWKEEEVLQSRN
The conditions noted are these: protein: recombinant; tags: N-terminal GST; dsDNA, one strand shown. In a few lines:
as §1

The target of assay [17] is CRX (Homo sapiens, UniProt O43186 1-299). The settings on record: protein: recombinant; tags: N-terminal GST; dsDNA, one strand shown. The method, boiled down: as §1
The target of assay [18] is ETV1 (Homo sapiens, UniProt P50549 1-477). The settings on record: protein: recombinant; tags: N-terminal GST; dsDNA, one strand shown. In a few lines: as §1
ETV1, sequence (P50549 whole entry): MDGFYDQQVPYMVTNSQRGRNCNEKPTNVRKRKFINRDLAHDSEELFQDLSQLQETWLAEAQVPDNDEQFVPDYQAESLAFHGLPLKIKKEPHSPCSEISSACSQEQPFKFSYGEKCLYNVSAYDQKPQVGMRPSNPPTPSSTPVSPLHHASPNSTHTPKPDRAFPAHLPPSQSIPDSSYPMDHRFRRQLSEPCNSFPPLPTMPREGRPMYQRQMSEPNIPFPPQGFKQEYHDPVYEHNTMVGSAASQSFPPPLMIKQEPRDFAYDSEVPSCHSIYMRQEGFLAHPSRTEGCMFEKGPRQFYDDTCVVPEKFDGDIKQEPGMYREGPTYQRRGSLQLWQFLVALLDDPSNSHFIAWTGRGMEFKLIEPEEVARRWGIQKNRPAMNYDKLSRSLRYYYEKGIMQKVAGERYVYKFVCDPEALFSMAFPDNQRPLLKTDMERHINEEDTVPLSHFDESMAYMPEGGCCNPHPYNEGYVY

ELF4, sequence (Q99607 whole entry): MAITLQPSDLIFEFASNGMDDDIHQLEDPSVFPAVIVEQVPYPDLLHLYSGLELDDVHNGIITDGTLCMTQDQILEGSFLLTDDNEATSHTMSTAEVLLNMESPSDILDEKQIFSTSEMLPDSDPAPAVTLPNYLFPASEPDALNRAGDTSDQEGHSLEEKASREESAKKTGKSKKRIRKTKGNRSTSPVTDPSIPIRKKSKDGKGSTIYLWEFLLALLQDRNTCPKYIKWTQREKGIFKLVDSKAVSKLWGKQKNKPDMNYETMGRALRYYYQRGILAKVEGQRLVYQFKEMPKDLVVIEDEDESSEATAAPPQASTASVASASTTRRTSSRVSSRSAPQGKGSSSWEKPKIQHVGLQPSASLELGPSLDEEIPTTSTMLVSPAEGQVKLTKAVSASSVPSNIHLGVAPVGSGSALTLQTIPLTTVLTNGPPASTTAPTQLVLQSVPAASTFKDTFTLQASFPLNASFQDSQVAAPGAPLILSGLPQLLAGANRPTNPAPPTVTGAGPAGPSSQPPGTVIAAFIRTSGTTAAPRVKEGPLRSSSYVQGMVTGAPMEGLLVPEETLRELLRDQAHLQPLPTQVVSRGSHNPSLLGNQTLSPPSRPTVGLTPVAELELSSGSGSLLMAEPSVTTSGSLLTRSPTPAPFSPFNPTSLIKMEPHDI
HSF1, sequence (Q00613 whole entry): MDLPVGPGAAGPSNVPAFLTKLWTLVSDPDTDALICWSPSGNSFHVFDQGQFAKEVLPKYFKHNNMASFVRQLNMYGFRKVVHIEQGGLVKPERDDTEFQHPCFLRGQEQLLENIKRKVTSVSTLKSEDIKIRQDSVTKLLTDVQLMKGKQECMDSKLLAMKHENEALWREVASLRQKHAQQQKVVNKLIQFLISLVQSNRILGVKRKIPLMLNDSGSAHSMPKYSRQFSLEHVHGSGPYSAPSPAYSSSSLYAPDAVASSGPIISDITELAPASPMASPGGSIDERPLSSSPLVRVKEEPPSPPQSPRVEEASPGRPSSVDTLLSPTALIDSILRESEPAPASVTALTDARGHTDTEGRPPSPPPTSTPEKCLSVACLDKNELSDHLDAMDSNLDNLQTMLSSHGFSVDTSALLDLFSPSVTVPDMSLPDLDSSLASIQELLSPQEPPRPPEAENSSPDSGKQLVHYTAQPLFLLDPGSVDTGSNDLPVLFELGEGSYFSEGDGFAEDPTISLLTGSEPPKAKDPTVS
ELF1, sequence (P32519 whole entry): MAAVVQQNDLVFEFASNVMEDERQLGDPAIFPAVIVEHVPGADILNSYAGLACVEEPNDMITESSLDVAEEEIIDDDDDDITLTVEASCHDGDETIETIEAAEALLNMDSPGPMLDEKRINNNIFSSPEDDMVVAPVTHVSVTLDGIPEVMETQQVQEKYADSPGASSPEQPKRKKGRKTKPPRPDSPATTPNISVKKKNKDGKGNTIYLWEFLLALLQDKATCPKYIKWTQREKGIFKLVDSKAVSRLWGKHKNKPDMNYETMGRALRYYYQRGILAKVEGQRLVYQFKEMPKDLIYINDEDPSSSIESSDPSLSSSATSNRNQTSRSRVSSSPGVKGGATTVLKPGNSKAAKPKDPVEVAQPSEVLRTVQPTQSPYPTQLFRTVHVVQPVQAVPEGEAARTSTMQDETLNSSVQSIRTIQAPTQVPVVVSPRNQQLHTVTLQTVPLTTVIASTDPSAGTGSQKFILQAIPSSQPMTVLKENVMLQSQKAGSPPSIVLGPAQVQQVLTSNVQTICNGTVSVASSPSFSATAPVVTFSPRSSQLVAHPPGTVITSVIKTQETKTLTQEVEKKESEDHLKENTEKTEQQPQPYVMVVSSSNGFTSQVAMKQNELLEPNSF
SPIB, sequence (Q01892 whole entry): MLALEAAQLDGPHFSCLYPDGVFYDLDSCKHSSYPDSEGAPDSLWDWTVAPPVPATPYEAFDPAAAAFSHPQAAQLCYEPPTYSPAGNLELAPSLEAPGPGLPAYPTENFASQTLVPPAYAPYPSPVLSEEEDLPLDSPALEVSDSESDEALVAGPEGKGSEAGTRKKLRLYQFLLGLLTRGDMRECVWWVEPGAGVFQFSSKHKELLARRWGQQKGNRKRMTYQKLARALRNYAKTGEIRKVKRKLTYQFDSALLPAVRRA
ETV5, sequence (P41161 whole entry): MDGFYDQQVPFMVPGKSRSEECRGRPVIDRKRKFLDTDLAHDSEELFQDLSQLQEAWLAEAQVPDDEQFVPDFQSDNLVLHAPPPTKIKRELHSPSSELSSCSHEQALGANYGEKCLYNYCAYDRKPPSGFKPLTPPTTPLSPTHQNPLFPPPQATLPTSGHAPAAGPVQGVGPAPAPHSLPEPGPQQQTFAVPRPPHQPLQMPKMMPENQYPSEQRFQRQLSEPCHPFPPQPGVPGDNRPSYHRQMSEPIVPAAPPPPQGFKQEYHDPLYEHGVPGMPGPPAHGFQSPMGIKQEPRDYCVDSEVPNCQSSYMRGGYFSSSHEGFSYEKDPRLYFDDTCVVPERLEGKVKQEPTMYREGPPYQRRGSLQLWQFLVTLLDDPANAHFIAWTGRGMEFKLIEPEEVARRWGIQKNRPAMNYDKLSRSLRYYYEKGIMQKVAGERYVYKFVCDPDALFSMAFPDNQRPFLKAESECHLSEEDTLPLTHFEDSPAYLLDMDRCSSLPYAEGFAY
CRX, sequence (O43186 whole entry): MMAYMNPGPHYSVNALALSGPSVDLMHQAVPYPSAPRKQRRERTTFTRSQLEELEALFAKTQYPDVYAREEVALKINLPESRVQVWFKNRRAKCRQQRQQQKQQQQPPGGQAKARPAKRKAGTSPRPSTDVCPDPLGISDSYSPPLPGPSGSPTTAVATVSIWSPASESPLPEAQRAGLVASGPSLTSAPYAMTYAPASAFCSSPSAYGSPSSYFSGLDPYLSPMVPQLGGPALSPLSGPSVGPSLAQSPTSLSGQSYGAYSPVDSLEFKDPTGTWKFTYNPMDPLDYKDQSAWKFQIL

With TATCGC, the binding signal in [1] is 1.13 fold enrichment (6-mer frequency, TF over GST control); in assay [2], 1.16 fold enrichment (6-mer frequency, TF over GST control); in assay [3], 1.23 fold enrichment (6-mer frequency, TF over GST control); in [4], 1.15 fold enrichment (6-mer frequency, TF over GST control); in [5], 1.16 fold enrichment (6-mer frequency, TF over GST control); in assay [6] it was 1.28 fold enrichment (6-mer frequency, TF over GST control). For the same sequence, the binding signal in [7] was 1.08 fold enrichment (6-mer frequency, TF over GST control); in assay [8], 1.16 fold enrichment (6-mer frequency, TF over GST control); in assay [9] it was 1.17 fold enrichment (6-mer frequency, TF over GST control); in assay [10], 1.13 fold enrichment (6-mer frequency, TF over GST control); in [11], 1.22 fold enrichment (6-mer frequency, TF over GST control); in [12] it was 1.21 fold enrichment (6-mer frequency, TF over GST control). For the same sequence, the binding signal in [13] was 1.23 fold enrichment (6-mer frequency, TF over GST control); in assay [14], 1.3 fold enrichment (6-mer frequency, TF over GST control); in assay [15], 1.07 fold enrichment (6-mer frequency, TF over GST control); in assay [16], 1.1 fold enrichment (6-mer frequency, TF over GST control); in assay [17], 1.41 fold enrichment (6-mer frequency, TF over GST control); in assay [18] it was 1.22 fold enrichment (6-mer frequency, TF over GST control).
